Measurements published in ChEMBL document CHEMBL3433997, “St. Jude Leishmania screening dataset” (2016).

Target: Glucose transporter (Leishmania mexicana) (UniProt O61059)
Experiment: ST_JUDE_LEISH: Cytotoxicity at 2uM final concentration against transgenic Leishmania Mexicana promastigotes LmGT2 that are glucose transport deficient and complemented with the L. Mexicana glucose transporter 2. Activity is measured by DNA content using SYBR green in vitro
Type: functional

SMILES	inhibition
COc1cccc(N(CCCN2C(=O)c3cccc4cccc(c34)C2=O)C(=O)c2ccccc2C)c1	0.69%
CCN(CC)CCCN(CCCN(CC)CC)c1cc(C)nc(Nc2ccc3cc(Br)ccc3c2)n1	3.03%
O=C(NCCCCN1CCC(c2ccc3c(c2OCc2ccccn2)CCCC3)CC1)c1ccc(NC(=O)c2ccc(Cl)cc2)cc1	2.55%
CN1CCN(CCCN(Cc2csc(-c3ccc(CNCc4ccccc4)cc3)n2)C(=O)Nc2cc(Cl)cc(Cl)c2)CC1	7.7%
CCNC(=O)Nc1cccc(-c2cccc(-c3nc4cc(C(F)(F)F)ccc4[nH]3)c2)c1	7.55%
COc1cc(Cc2cnc(N)nc2N)ccc1OCc1ccc(F)c(F)c1	4.59%
Cc1nc(NCCc2c[nH]cn2)cc(NCc2ccccc2)n1	3.61%
CCN(CC)S(=O)(=O)c1ccc(Cl)c(C(=O)Nc2ccc3nc(C)sc3c2)c1	-1.58%
O=C(/C=C/c1ccc(Cl)c(Cl)c1)NCCCCCN1CCC(CCNC(=O)/C=C/c2ccccc2F)CC1	2.95%
Cc1cccc2nc(-c3ccc(-c4ccc(NC(=O)Nc5cccc(C#N)c5)cc4)s3)[nH]c12	8.07%
COc1ccc(NC(=O)C2c3ccccc3C(=O)N(C3CCCC3)C2c2cccs2)c(OC)c1 (stereo not given)	-1.93%
CC(C)CCN1CCC(Oc2cccc(NC(=O)c3ccc(C(F)(F)F)cc3)c2)CC1	1.09%
N#CCCN1CCN(Cc2cccc(-c3ccc(-c4nc5ccccc5[nH]4)s3)c2)CC1	-0.4%
O=C(NCCN1CCOCC1)c1ccc(-c2ccc(CNCCCc3ccccc3)cc2)nc1	-0.47%
O=C(C=Cc1ccc(F)cc1)N1CCN(S(=O)(=O)c2ccc(Cl)cc2)CC1	4.67%
COc1ccc(CN2CCCN(Cc3cccc(NC(=O)c4ccc(-c5ccccc5)cc4)c3)CC2)cc1	-4.3%
CNCCNCc1ccc(-c2ccc(-c3nc4cc(C(F)(F)F)ccc4[nH]3)s2)cc1	0.73%
Cc1nc(NC2=NCN(CCCN3CCOCC3)CN2)nc2c(C)cccc12	11%
CCc1cn(C)c2c(N3CCCC3=O)cc(C(=O)N[C@@H](Cc3ccccc3)[C@H](O)CNC(C)(C)CCCC(C)C)cc12	3.95%
CN(C(=O)/C=C/c1cc(C(F)(F)F)ccc1F)C1CCN(CCCCCNC(=O)/C=C/c2ccc(Cl)c(Cl)c2)C1 (stereo not given)	1.37%

SMILES	inhibition
COc1ccc(-c2cccc(NC(=O)c3cccc(Cl)c3)c2)cc1CN1CCNCC1	-0.77%
C=CCc1cccc(C)c1OCCCON1C(=N)N=C(N)NC1(C)C	1.9%
N=C(N)Nc1nc(-c2cccc(NC(=O)CCCCCCCON3C(N)=NC(N)=NC34CCCCC4)c2)cs1	3.75%
CC1CN(Cc2ccc(C#N)cc2)CCN1c1ccc(NC(=O)c2cccs2)cc1 (stereo not given)	8.98%
COC(=O)c1ccc2nc(-c3cc(-c4cccc(-c5ccccc5)c4)cnc3N)[nH]c2c1	4.17%
COc1c(C2CCN(CCCCNC(=O)c3ccc(NC(=O)c4ccc(C#N)cc4)cc3)CC2)ccc2c1CCCC2	0.9%
COc1ccc(S(=O)(=O)Nc2cc(Br)cc3c2OCCC3)cc1N1CCN(C(=O)C(Cl)(Cl)Cl)CC1	-0.3%
Oc1ccc(Nc2ccnc3cc(Cl)ccc23)cc1	4.27%
CN(Cc1cccc(F)c1)C1CCN(c2cc(NC(=O)c3cccc(F)c3)ccn2)CC1	2.7%
Cc1cccc2nc(-c3cccc(-c4ccc(CNCc5ccc(S(C)(=O)=O)cc5)cc4)c3)[nH]c12	7.97%
Cc1cc(C)c(C)c(S(=O)(=O)N2CCCCC(c3ccc(F)c(F)c3)=N2)c1C	6.62%
c1cc(C2=NC3CCCCC3N2)ccc1OCCCCCOc1ccc(C2=NC3CCCCC3N2)cc1 (stereo not given)	1.28%
COc1c(I)cc(Cc2cnc(N)nc2N)cc1I	2.6%
CCc1n[nH]c(C(=O)NC2CCN(CC3(c4ccc(OC)cc4)CCCCC3)CC2)c1C	1.81%
CC(=O)Nc1ccc(CN2CCc3ccc(NS(=O)(=O)c4ccc(-c5cccc(C(F)(F)F)c5)cc4)cc3CC2)s1	3.46%
O=C(Nc1cc2cc(-c3ccc(CN4CCCCC4)cc3)ccc2n2cnnc12)NC1CCCC1	3.67%
Clc1cccc(CNC2CCN(CC3CCCCC3)CC2)c1	6.03%
Clc1ccc(-c2ccc(CNCCCN3CCCC3)cc2)cc1	3.65%
CCOc1ccc(C2CCN(CCCCNC(=O)c3ccc(NC(=O)c4ccc(Cl)cc4)cc3)CC2)c(OCC)c1	2.91%
O=C(Nc1cccnc1)c1cc(-c2cc(Cl)ccc2O)n[nH]1	3.15%
